Compounds with a hit are over-represented: about 4.1% of the library has one in this group of screens.
PglD inh – C. jejuni PglD acetyltransferase inhibitors, primary screen, biochemical, DTNB colorimetric, single point; purified PglD enzyme, DTNB colorimetric CoA detection; AID 602405, 2012; 0.098% of 360,000 active; inhibition, % at 12.5 µM; in the data active = inhibition above about 16%, passing the limit was not always enough
HIV Env fusion – inhibitors of HIV-1 Env-driven cell-cell fusion, primary screen, HeLa-JRFL effector, CEM21 target cells, luciferase | inhibition, % at 12.3 µM | 1.1% of 360,000 active | AID 651610, 2012;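 active = mean replicate inhibition score of at least 50 and every replicate individually at or above 50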;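 also: 0% = plate neutral controls and 100% = maraviroc near 300 nM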
NSD2 HMT inh – NSD2 histone methyltransferase inhibitors, primary screen, biochemical, AlphaScreen, single concentration, set 2; AID 743445, 2014; NSD2 peptide methylation, 120 min; inhibition, % at 12.5 µM; 0.54% of 310,000 active; Histone-lysine N-methyltransferase NSD2 (Homo sapiens), O96028; in the data active = inhibition above about 50%
F508del corr – F508del CFTR correction, initial screen, CFBE line, single point; CFBE cells, YFP halide quenching; stimulated with forskolin plus potentiator P3; % fluorescence drop versus neutral controls; activity (quench increase), % at 7.58 µM; 0.36% of 350,000 active;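 active = mean added fluorescence quench of at least 8% versus neutral control, with both replicates also reaching 8%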;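 also: cells transiently co-express mutant CFTR-F508del with the halide-sensitive YFP; corrector assay measuring rescue of mutant channel to the surface after 24 h compound exposure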
ALR H2O2 inh – inhibitors of human ALR sulfhydryl oxidase, primary screen, biochemical, H2O2 detection, HRP-luminol luminescence, single point. FAD-linked sulfhydryl oxidase ALR (Homo sapiens), P55789. purified ALR, DTT oxidation. inhibition, % (test concentration not listed). 3.8% of 290,000 active;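 active = mean replicate inhibition above about 79%, with every replicate also reaching it, limit read from the data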
Target sequence (P55789 whole entry, looked up): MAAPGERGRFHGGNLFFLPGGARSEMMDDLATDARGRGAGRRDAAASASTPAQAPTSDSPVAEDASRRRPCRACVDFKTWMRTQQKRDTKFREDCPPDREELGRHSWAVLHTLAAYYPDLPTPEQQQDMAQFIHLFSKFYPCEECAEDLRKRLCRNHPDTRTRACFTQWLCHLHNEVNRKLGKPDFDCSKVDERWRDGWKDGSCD
CASP6 VEID inh – human caspase-6 inhibitors, primary screen, biochemical, VEID-R110 fluorescence, single point, set 2 | P55212 | purified caspase-6, Z-VEID-R110 cleavage fluorescence | inhibition, % at 12.5 µM | 0.53% of 350,000 active | AID 686996, 2013;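 active = mean inhibition across replicates at least about 35%, with every replicate also reaching that limit, limit read from the data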;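 also: 0% = median of neutral control wells and 100% = no fluorescence left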
An asterisk follows results filed as active; [ ] = another dose, or the depositor's remark.

What do the screens show for `Nc1nc(C2CC2)c(Sc2sc(N)nc2C2CC2)s1`?
PglD inh: 0; NSD2 HMT inh: 1; ALR H2O2 inh: 99*

What do the screens show for `CN(C)c1ncnc2c1ccn2C1OC(CO)C(O)C1O` (stereo not given)?
PglD inh: 13; HIV Env fusion: 77*; NSD2 HMT inh: 0; F508del corr: -4; CASP6 VEID inh: -3

What do the screens show for `CC(=O)Nc1ccc(S(=O)(=O)N(C)c2ccc(O)cc2)cc1`?
PglD inh: -4; HIV Env fusion: -30; NSD2 HMT inh: 2; ALR H2O2 inh: 98*

What do the screens show for `Cc1ccccc1NC(=O)c1ccc(Cl)c(NC(=O)C2CCCC2)c1`?
NSD2 HMT inh: 0

What do the screens show for `O=C(CSc1nnc(-c2cccnc2)o1)Nc1ccc(Cl)cc1`?
HIV Env fusion: -22; NSD2 HMT inh: -2; F508del corr: -1; ALR H2O2 inh: -23; CASP6 VEID inh: -1

Results for C[C@@H]1CN([C@H](C)CO)S(=O)(=O)c2ccc(-c3cccnc3)cc2O[C@@H]1CN(C)C(=O)NC1CCCCC1 ?
PglD inh: 2; HIV Env fusion: -1[16.7 µM]; F508del corr: 2; CASP6 VEID inh: -2

Results for C[C@H](CO)N1C[C@H](C)[C@H](CN(C)C(=O)Nc2cccc3ccccc23)Oc2ncc(-c3ccc(F)cc3)cc2C1=O ?
PglD inh: -4; HIV Env fusion: 39*[16.7 µM]; F508del corr: 1; CASP6 VEID inh: 0

What do the screens show for `COC(=O)c1ccc(NC(=O)c2ccc(C)cc2)o1`?
PglD inh: 1; NSD2 HMT inh: 3; ALR H2O2 inh: 98*

Results for Cc1nc2c3ccccc3nc(NNC(=O)CCC(=O)N3CCN(c4ccc(F)cc4)CC3)n2n1 ?
PglD inh: 3; HIV Env fusion: 11; NSD2 HMT inh: -5; F508del corr: 3; ALR H2O2 inh: 90*; CASP6 VEID inh: 2

How did C[C@H](CO)N1C[C@H](C)[C@H](CN(C)Cc2ccc(C(F)(F)F)cc2)Oc2ccc(NS(=O)(=O)c3ccc(Cl)cc3)cc2CC1=O do in these assays?
PglD inh: 2; HIV Env fusion: -14[16.7 µM]; F508del corr: 4; CASP6 VEID inh: 2

What do the screens show for `C[C@H](CO)N1C[C@H](C)[C@H](CN(C)S(=O)(=O)c2ccc(F)cc2)Oc2ccc(NC(=O)Nc3cccc4ccccc34)cc2C1=O`?
PglD inh: 2; HIV Env fusion: 36[16.7 µM]; F508del corr: -1; CASP6 VEID inh: 2

What do the screens show for `Cc1ccc(C(=O)CSc2nc(O)cc(=O)[nH]2)cc1C`?
PglD inh: -8; HIV Env fusion: 9; NSD2 HMT inh: 1; F508del corr: -1; CASP6 VEID inh: 0

Results for O=C(C1CC1)N1CC2(C1)[C@@H](c1ccccc1)[C@@H](CO)N2CC1CCCC1 ?
F508del corr: 0; CASP6 VEID inh: 2

How did O=C(Nc1cccc(-c2nc3ccccc3s2)c1)c1cc(-n2cnnc2)ccc1Cl do in these assays?
PglD inh: 2; NSD2 HMT inh: -1; ALR H2O2 inh: -10

What do the screens show for `CCOc1ccc(N2C(=O)CC(Sc3n[nH]c(-c4ccccc4)n3)C2=O)cc1` (stereo not given)?
HIV Env fusion: -10; NSD2 HMT inh: 0; F508del corr: 0; ALR H2O2 inh: 99*; CASP6 VEID inh: -3

What do the screens show for `CO[C@H]1CN(C)C(=O)c2cc(NC(=O)C3CC3)ccc2OC[C@@H](C)N(C(=O)c2cccnc2)C[C@@H]1C`?
PglD inh: -1; HIV Env fusion: -8[16.7 µM]; F508del corr: -1; CASP6 VEID inh: 2

Results for COc1ccccc1N1CCN(C(=O)C2CCCN(S(=O)(=O)c3ccc4c(c3)oc(=O)n4C)C2)CC1 (stereo not given) ?
PglD inh: 2; HIV Env fusion: 11; NSD2 HMT inh: 4; F508del corr: 0; ALR H2O2 inh: 19; CASP6 VEID inh: 2

What do the screens show for `Nc1c(NC2CCCCC2)c2ccccc2oc1=O`?
HIV Env fusion: 27; NSD2 HMT inh: 4; ALR H2O2 inh: 99*
